Test results reported in PubChem BioAssay (NCI).
The panel holds about 83,000 compounds, 20% with a hit somewhere; the sample as a whole holds those more often.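 Single-concentration screen, 48 h exposure, 96-well plates. Endpoint: percent growth. Below 10 = active.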 A number with no mark means an inactive call. Calls of active or inactive are those of the source.

Key:
Assay in all cases: NCI-60 one-dose screen, 48 h (100 = growth as untreated, 0 = no growth, -100 = all killed)
Details in all cases: 10 µM unless noted
[1] = test system: HCT-15 colon
[2] = test system: HT29 colon
[3] = test system: SNB-75 CNS
[4] = test system: SNB-19 CNS
[5] = test system: U251 CNS
[6] = test system: PC-3 prostate
[7] = test system: SK-MEL-5 melanoma
[8] = test system: UACC-62 melanoma
[9] = test system: LOX IMVI melanoma
[10] = test system: SK-MEL-28 melanoma
[11] = test system: SK-MEL-2 melanoma
[12] = test system: EKVX NSCLC
[13] = test system: SN12C renal
[14] = test system: UO-31 renal
[15] = test system: TK-10 renal
[16] = test system: ACHN renal
[17] = test system: CAKI-1 renal
[18] = test system: CCRF-CEM leukemia
[19] = test system: MOLT-4 leukemia

Structure (SMILES)	growth [1]	growth [2]	growth [3]	growth [4]	growth [5]	growth [6]	growth [7]	growth [8]	growth [9]	growth [10]	growth [11]	growth [12]	growth [13]	growth [14]	growth [15]	growth [16]	growth [17]	growth [18]	growth [19]
CCOc1cccc(-c2nc(N)nc(Nc3ccccc3SSc3ccccc3Nc3nc(N)nc(-c4cccc(OCC)c4)n3)n2)c1	18.5%	110%	90.5%	55.1%	8.24% (active)	29.5%	88%	66.2%	4.82% (active)	93.6%	98.1%	60.5%	32.9%	-25.5% (active)	102%	59.5%	8.02% (active)	46.5%	56.7%
O=C(Cc1ccccc1)NNc1nc(Cl)nc(N2CCN(C(c3ccccc3)c3ccccc3)CC2)n1	44.7%	72.6%	96%	94%	99.9%	81.5%	99.8%	91.9%	61.9%	101%	99.8%	91.9%	97.1%	96.7%	96%	94.9%	84.4%	11.1%	36.3%
NC(=NCc1ccccc1)C(N=Nc1ccccc1)C(=O)NCc1ccccc1 (stereo not given)	49.1%	18.3%	96.9%	63.4%	26.7%	62.7%	103%	76.6%	42.7%	106%	107%	82.5%	58.6%	68.3%	69.6%	92.1%	54%	76%	61%
Nc1nc(Nc2ccccc2SSc2ccccc2Nc2nc(N)nc(-c3ccc(C(F)(F)F)cc3)n2)nc(-c2ccc(C(F)(F)F)cc2)n1	17.2%	93.3%	86.2%	58%	41.2%	29.5%	88.9%	68.3%	27.5%	95.6%	93.7%	44.6%	57.6%	-84.6% (active)	95.4%	19.9%	-20.3% (active)	53.6%	56.2%
c1ccc2cc(Cn3c(-c4cccc5ccccc45)[n+](Cc4ccc5ccccc5c4)c4c5ccccc5c5ccccc5c43)ccc2c1	-60.4% (active)	-49.5% (active)	-66.3% (active)	-82.7% (active)	-91.1% (active)	-46.7% (active)	-98.1% (active)	-74.5% (active)	-84.3% (active)	-61.5% (active)	-72.5% (active)	-77.2% (active)	-82% (active)	-89.2% (active)	-79.8% (active)	-92.6% (active)	-96.7% (active)	-17.4% (active)	-55.3% (active)
CC1(C)CC[C@]23CC[C@]4(C)[C@H](CC[C@@H]5[C@@]6(C)CCCNC(C)(C)[C@@H]6CC[C@]54C)[C@H]2[C@H]1OC3	-63.7% (active)	-49.4% (active)	3.81% (active)	-20.2% (active)	-75.6% (active)	-10.7% (active)	-7.69% (active)	-51.1% (active)	-94.9% (active)	27.7%	10.5%	23.2%	17.7%	2.86% (active)	0.422% (active)	-88.3% (active)	-92% (active)	-6.07% (active)	-32.7% (active)
O=S(=O)(NCCNc1nccc(-c2c(-c3cccc(O)c3)nc3occn23)n1)c1ccc(C(F)(F)F)cc1	108%	72.9%	92.5%	115%	104%	99.7%	55.7%	26.7%	75.1%	58.3%	93.7%	105%	102%	93.9%	137%	84.4%	69.6%	106%	111%
O=C1Nc2cc(-c3cccc([N+](=O)[O-])c3)ccc2/C1=C/c1ccc[nH]1	28%	91.1%	64.6%	101%	98.8%	86.8%	70.3%	83.9%	90%	106%	88.1%	29.8%	101%	68.6%	65.6%	92.3%	80.9%	91.5%	97.4%
Cc1ccc(NC(=O)Cc2ccc(/C=C/C(=O)c3ncc[nH]3)cc2)cc1	11%	9.43% (active)	22.2%	16.6%	7.18% (active)	53.3%	73.9%	66.2%	10.9%	86.9%	109%	82.4%	13.5%	39.5%	78.4%	73.1%	61.1%	4.85% (active)	23.5%
COc1ccc(C(=O)NNc2nc(Cl)nc(N3CCN(C(c4ccccc4)c4ccccc4)CC3)n2)cc1	-37% (active)	-57.3% (active)	61.5%	45.4%	71.4%	-13.3% (active)	90.7%	33.1%	-64.3% (active)	53.9%	48.8%	82.4%	21.1%	87%	95%	22.8%	21.2%	-8.69% (active)	-39.2% (active)
CN1CCN(c2ccc(NC3=C(Cl)C(=O)c4ncccc4C3=O)cc2C(F)(F)F)CC1	-47% (active)	78.3%	96.9%	101%	88.6%	62.9%	92.8%	87%	-56.2% (active)	76.9%	89%	110%	93.9%	-80.4% (active)	-65.9% (active)	-56.2% (active)	-95.6% (active)	-1.56% (active)	1.95% (active)
CN[C@@H](C)C(=O)N[C@H]1CCS[C@H]2CC(C)(C)[C@@H](C(=O)N[C@H]3c4ccccc4C[C@H]3OCC#CC#CCO[C@@H]3Cc4ccccc4[C@@H]3NC(=O)[C@H]3N4C(=O)[C@@H](NC(=O)[C@H](C)NC)CCS[C@H]4CC3(C)C)N2C1=O	109%	112%	16.5%	97.1%	100%	102%	66.2%	102%	69.7%	107%	73.7%	121%	97.8%	97.8%	130%	106%	99.9%	25.1%	95.5%
CC(=O)N1N=C(c2ccc(-n3ccc(C(F)(F)F)n3)c(F)c2)CC1c1ccc[nH]1 (stereo not given)	98.8%	102%	103%	100%	99.3%	96.7%	97.7%	90.7%	98.1%	105%	94%	102%	102%	92.7%	108%	109%	95.4%	93.7%	85.6%
Cc1c(C(=O)NCCC(=O)NO)sc2ncnc(Nc3ccc(NC(=O)Nc4cccc(C(F)(F)F)c4)cc3)c12	101%	110%	78.8%	93.6%	80.2%	100%	97.1%	99.6%	94.5%	110%	109%	90.8%	100%	87.1%	140%	102%	99.3%	98.8%	106%
COc1cc(C2C3CC4CCCC[C@H]4N3[C@@]3(C(=O)Nc4cc(Cl)ccc43)C2C(=O)c2nc3ccccc3[nH]2)cc(OC)c1OC (stereo not given in full)	43.3%	35.6%	78.8%	72.5%	56.7%	43.7%	64.6%	57.5%	58.8%	82.4%	80.5%	48.6%	63.2%	34.8%	68.8%	56.9%	30.6%	42.2%	14%
